Inhibition data for 31 compounds are collected here from ChEMBL document CHEMBL1961873, “Compounds: GSK PKIS; Assays: Nanosyn kinase panel” (2012).

“And” between values parts separate entries of the source, which are not always exact repeats. Equal values may be shown once.

The target of the first experiment is Platelet-derived growth factor receptor alpha (Homo sapiens) (UniProt P16234). The note with it: at 1 µM.
Platelet-derived growth factor receptor alpha (Homo sapiens), sequence (P16234 whole entry): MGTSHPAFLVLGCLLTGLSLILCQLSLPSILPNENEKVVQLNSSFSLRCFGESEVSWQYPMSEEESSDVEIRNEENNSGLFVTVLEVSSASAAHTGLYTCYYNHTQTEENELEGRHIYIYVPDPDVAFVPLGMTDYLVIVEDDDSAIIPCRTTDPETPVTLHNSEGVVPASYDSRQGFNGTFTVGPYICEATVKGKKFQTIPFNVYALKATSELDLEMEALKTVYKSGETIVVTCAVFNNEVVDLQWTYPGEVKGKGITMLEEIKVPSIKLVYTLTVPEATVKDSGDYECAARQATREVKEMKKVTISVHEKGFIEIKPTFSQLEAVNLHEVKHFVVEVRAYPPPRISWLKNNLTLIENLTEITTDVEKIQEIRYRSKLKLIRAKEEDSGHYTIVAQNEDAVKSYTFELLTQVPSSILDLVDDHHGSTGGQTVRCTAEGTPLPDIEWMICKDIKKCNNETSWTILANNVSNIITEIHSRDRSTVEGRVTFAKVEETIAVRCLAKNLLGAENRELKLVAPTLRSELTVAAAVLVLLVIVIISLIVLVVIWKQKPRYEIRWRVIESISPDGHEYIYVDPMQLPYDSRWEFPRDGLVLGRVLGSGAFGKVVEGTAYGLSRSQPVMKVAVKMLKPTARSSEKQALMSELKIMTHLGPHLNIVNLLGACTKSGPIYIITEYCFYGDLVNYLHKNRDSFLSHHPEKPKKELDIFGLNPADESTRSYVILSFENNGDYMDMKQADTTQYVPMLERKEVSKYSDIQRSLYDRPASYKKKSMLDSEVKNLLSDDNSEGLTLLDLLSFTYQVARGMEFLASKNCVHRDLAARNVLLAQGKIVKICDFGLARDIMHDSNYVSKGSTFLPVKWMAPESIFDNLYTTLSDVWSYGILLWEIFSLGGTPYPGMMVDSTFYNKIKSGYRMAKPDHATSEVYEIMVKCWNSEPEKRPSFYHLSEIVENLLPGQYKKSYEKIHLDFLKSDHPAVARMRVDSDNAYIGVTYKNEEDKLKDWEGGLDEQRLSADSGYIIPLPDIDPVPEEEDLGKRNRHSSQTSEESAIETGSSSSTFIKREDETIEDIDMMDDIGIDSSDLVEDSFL
For orientation: inhibition means the change of the read-out against control, counted positive when it falls. On to `COc1cc(Nc2ncc(-c3ccccc3)o2)cc(OC)c1`, for which the inhibition is 54.3%.
Turning to `Fc1ccc(Nc2nccc(-c3c(-c4ccc(C(F)(F)F)cc4)nn4ncccc34)n2)cc1F`, the inhibition turned out to be 7.72%.
The same measure, in the same setting: for `COc1cc(N2CCN(C(C)C)CC2)ccc1Nc1nc(Nc2cccc(F)c2C(=O)O)c2cc[nH]c2n1` the value was 12.8%.
The same measure, in the same setting: then `CC1(C)CC(n2cnc(-c3ccc(F)cc3)c2-c2ccnc(N)n2)CC(C)(C)N1`, with 5.34%.
On the same count and under the same terms, for `COc1cccc(Nc2nccc(-c3cnn4ncccc34)n2)c1` the value was 49.3%; for `COc1ccc(-c2nn3ncccc3c2-c2ccnc(Nc3ccc(F)c(F)c3)n2)cc1`, 17.7%; for `CNC(=O)c1cncc(/C=C/c2ccccc2C)c1`, 17.8%.
`Cn1c(-c2nonc2N)nc2cnccc21`: the inhibition turned out to be 7.48%.
On the same count and under the same terms, then `Nc1ncnc2occ(-c3ccc(NC(=O)Nc4cc(C(F)(F)F)ccc4F)cc3)c12`, with 93.4% and 90.3%; and `CCOc1ccc2c(-c3ccnc(Nc4cc(OC)cc(C(F)(F)F)c4)n3)cnn2n1`, with 30%.
In the case of `O=C1Nc2ccccc2/C1=C1\CCc2cc(O)ccc21`, the inhibition came out at 63.2%.
For `O=C(O[C@H]1CN[C@H](C#Cc2cc3ncnc(Nc4ccc5c(ccn5Cc5cc(F)ccc5F)c4)c3s2)C1)N1CCOCC1`, the inhibition came to 12.3%.
Same read-out and setting: then `CS(=O)(=O)CCNCc1ccc(-c2ccc3ncnc(Nc4ccc(OCc5cccc(C(F)(F)F)c5)cc4)c3c2)o1`, with 15.9%; and `N#Cc1cccc(Nc2ncc(-c3ccccc3)o2)c1`, with 17%.
Same read-out and setting: for `N#Cc1ccc2c(-c3ccnc(NC4CC4)n3)c(-c3ccc(F)cc3)nn2c1` the value was 11.6%; for `CNC(=O)c1sc(-n2cnc3cc(OC)c(OC)cc32)cc1OCc1ccccc1C(F)(F)F`, 59.7%.

The test system of another experiment is Platelet-derived growth factor receptor alpha (Homo sapiens), P16234 [D842V]. The note with it: at 0.1 µM.
Platelet-derived growth factor receptor alpha (Homo sapiens), P16234 [D842V], sequence (P16234 whole entry D842V): as the sequence (P16234 whole entry) above, with D842V counted along it
In the case of `COc1ccc(Nc2ncc(-c3ccccc3)o2)cc1OC`, the inhibition was determined as 5.83%.
Turning to `CCS(=O)(=O)c1ccc(OC)c(Nc2ncc(-c3cccc(C(C)=O)c3)o2)c1`, the inhibition was determined as 20.1%.
The same measure, in the same setting: then `CS(=O)(=O)Nc1ccc(-c2ccc3c(NC(=O)C4CC4)n[nH]c3c2)cc1`, with 3.79%.
The same measure, in the same setting: for `CS(=O)(=O)CCNCc1ccoc1-c1ccc2ncnc(Nc3ccc(OCc4ccccc4)cc3)c2c1` the value was -0.69%; for `NS(=O)(=O)c1ccc(N/N=C2\C(=O)Nc3ccc(C(=O)NCc4ccncc4)cc32)cc1`, 18.8%.
On to `CN1CCC(C(=O)Nc2n[nH]c3nc(-c4ccc(O)cc4)c(Br)cc23)CC1`, for which the inhibition was 2.54% and 0.22%.
The same measure, in the same setting: then `CN1CCN(Cc2ccc(-c3cc4ncnc(Nc5ccc(OCc6cccc(F)c6)c(Cl)c5)c4s3)o2)CC1`, with 3.07% and 3.74%; and `COc1cc2c(cc1Nc1nc(Nc3cccc(F)c3C(N)=O)c3cc[nH]c3n1)N(C(=O)CN1CCN(C(C)C)CC1)CC2`, with -0.49%; and `COc1cccc(-n2ncc3c(N/N=C/c4ccc(C(=O)NCCN(C)C)cc4)ncnc32)c1`, with 55.7%.
The same measure, in the same setting: then `CN(c1ccc(NC(=O)NCCN2CCOCC2)cc1)c1ccnc(Nc2ccc(CS(C)(=O)=O)cc2)n1`, with 2.7%; and `Cc1nnc(-c2cccc(-c3ccc(C(=O)NCC4CC4)cc3)c2)o1`, with 2.78%.
The same measure, in the same setting: for `Cc1cc(O)cc(C)c1/C=C/c1cncc(C(N)=O)c1` the value was 3.88%.
Consider `NC(=O)c1ccc2c(-c3ccnc(NCCCO)n3)c(-c3ccc(F)cc3)nn2c1`, for which the inhibition amounted to 4.25%.
Consider `COc1ccc2ncn(-c3cc(O[C@H](C)c4ccccc4C(F)(F)F)c(C(N)=O)s3)c2c1`, for which the inhibition amounted to 4.46%.
As to `COc1cc(Nc2ncc(-c3ccccc3)o2)cc(OC)c1`, the inhibition was determined as 4.08%.
Still for that read-out and setting: then `COc1cc(N2CCN(C(C)C)CC2)ccc1Nc1nc(Nc2cccc(F)c2C(=O)O)c2cc[nH]c2n1`, with 3.04%; and `CC1(C)CC(n2cnc(-c3ccc(F)cc3)c2-c2ccnc(N)n2)CC(C)(C)N1`, with 1.19%; and `COc1cccc(Nc2nccc(-c3cnn4ncccc34)n2)c1`, with 6.1%.
Same read-out and setting: then `CNC(=O)c1cncc(/C=C/c2ccccc2C)c1`, with 3.85%.
The same measure, in the same setting: then `Cn1c(-c2nonc2N)nc2cnccc21`, with 2.81%; and `Nc1ncnc2occ(-c3ccc(NC(=O)Nc4cc(C(F)(F)F)ccc4F)cc3)c12`, with 17% and 8.08%; and `CCOc1ccc2c(-c3ccnc(Nc4cc(OC)cc(C(F)(F)F)c4)n3)cnn2n1`, with 2.97%.
For the compound `O=C1Nc2ccccc2/C1=C1\CCc2cc(O)ccc21`, the inhibition was determined as 7.24%.
As for `O=C(O[C@H]1CN[C@H](C#Cc2cc3ncnc(Nc4ccc5c(ccn5Cc5cc(F)ccc5F)c4)c3s2)C1)N1CCOCC1`, the inhibition is 2.95%.
Still for that read-out and setting: then `CS(=O)(=O)CCNCc1ccc(-c2ccc3ncnc(Nc4ccc(OCc5cccc(C(F)(F)F)c5)cc4)c3c2)o1`, with 0.59%; and `N#Cc1cccc(Nc2ncc(-c3ccccc3)o2)c1`, with 1.11%.
Turning to `N#Cc1ccc2c(-c3ccnc(NC4CC4)n3)c(-c3ccc(F)cc3)nn2c1`, the inhibition was -0.1%.
`CNC(=O)c1sc(-n2cnc3cc(OC)c(OC)cc32)cc1OCc1ccccc1C(F)(F)F`: the inhibition was 3.81%.

The next experiment has the same test system. The note with it: at 1 µM.
Consider `COc1ccc(Nc2ncc(-c3ccccc3)o2)cc1OC`, for which the inhibition was 28.4%.
Regarding `CCS(=O)(=O)c1ccc(OC)c(Nc2ncc(-c3cccc(C(C)=O)c3)o2)c1`, the inhibition is 72.8%.
With `CS(=O)(=O)Nc1ccc(-c2ccc3c(NC(=O)C4CC4)n[nH]c3c2)cc1`, the inhibition is 10.3%.
As for `CS(=O)(=O)CCNCc1ccoc1-c1ccc2ncnc(Nc3ccc(OCc4ccccc4)cc3)c2c1`, the inhibition came out at 2.14%.
Same read-out and setting: then `NS(=O)(=O)c1ccc(N/N=C2\C(=O)Nc3ccc(C(=O)NCc4ccncc4)cc32)cc1`, with 71.5%.
As for `CN1CCC(C(=O)Nc2n[nH]c3nc(-c4ccc(O)cc4)c(Br)cc23)CC1`, the inhibition is 16.3% and 9.77%.
Same read-out and setting: for `CN1CCN(Cc2ccc(-c3cc4ncnc(Nc5ccc(OCc6cccc(F)c6)c(Cl)c5)c4s3)o2)CC1` the value was 6.44% and 9.07%; for `COc1cc2c(cc1Nc1nc(Nc3cccc(F)c3C(N)=O)c3cc[nH]c3n1)N(C(=O)CN1CCN(C(C)C)CC1)CC2`, 1.55%; for `COc1cccc(-n2ncc3c(N/N=C/c4ccc(C(=O)NCCN(C)C)cc4)ncnc32)c1`, 88.8%.
On the same count and under the same terms, for `CN(c1ccc(NC(=O)NCCN2CCOCC2)cc1)c1ccnc(Nc2ccc(CS(C)(=O)=O)cc2)n1` the value was 28.6%; for `Cc1nnc(-c2cccc(-c3ccc(C(=O)NCC4CC4)cc3)c2)o1`, 5.47%.
For `Cc1cc(O)cc(C)c1/C=C/c1cncc(C(N)=O)c1`, the inhibition was 16.3%.
Turning to `FC(F)(F)CNc1nccc(-c2cnn3ncccc23)n1`, the inhibition stood at 4.9%.
With `NC(=O)c1ccc2c(-c3ccnc(NCCCO)n3)c(-c3ccc(F)cc3)nn2c1`, the inhibition was found to be 8.75%.
As for `COc1ccc2ncn(-c3cc(O[C@H](C)c4ccccc4C(F)(F)F)c(C(N)=O)s3)c2c1`, the inhibition came out at 24.9%.
As to `COc1cc(Nc2ncc(-c3ccccc3)o2)cc(OC)c1`, the inhibition stood at 12.3%.
Same read-out and setting: for `Fc1ccc(Nc2nccc(-c3c(-c4ccc(C(F)(F)F)cc4)nn4ncccc34)n2)cc1F` the value was 4.26%.
The same measure, in the same setting: for `COc1cc(N2CCN(C(C)C)CC2)ccc1Nc1nc(Nc2cccc(F)c2C(=O)O)c2cc[nH]c2n1` the value was 3.08%.
As to `CC1(C)CC(n2cnc(-c3ccc(F)cc3)c2-c2ccnc(N)n2)CC(C)(C)N1`, the inhibition came out at 0.18%.
Turning to `COc1cccc(Nc2nccc(-c3cnn4ncccc34)n2)c1`, the inhibition was 47.1%.
With `COc1ccc(-c2nn3ncccc3c2-c2ccnc(Nc3ccc(F)c(F)c3)n2)cc1`, the inhibition is 8.96%.
For `CNC(=O)c1cncc(/C=C/c2ccccc2C)c1`, the inhibition is 5.79%.
Regarding `Cn1c(-c2nonc2N)nc2cnccc21`, the inhibition was 4.99%.
On the same count and under the same terms, then `CCOc1ccc2c(-c3ccnc(Nc4cc(OC)cc(C(F)(F)F)c4)n3)cnn2n1`, with 18.4%; and `O=C1Nc2ccccc2/C1=C1\CCc2cc(O)ccc21`, with 34.7%.
As for `O=C(O[C@H]1CN[C@H](C#Cc2cc3ncnc(Nc4ccc5c(ccn5Cc5cc(F)ccc5F)c4)c3s2)C1)N1CCOCC1`, the inhibition came out at 3.49%.
Same read-out and setting: then `CS(=O)(=O)CCNCc1ccc(-c2ccc3ncnc(Nc4ccc(OCc5cccc(C(F)(F)F)c5)cc4)c3c2)o1`, with 1.85%; and `N#Cc1cccc(Nc2ncc(-c3ccccc3)o2)c1`, with 3.47%.
The same measure, in the same setting: then `N#Cc1ccc2c(-c3ccnc(NC4CC4)n3)c(-c3ccc(F)cc3)nn2c1`, with 6.91%; and `CNC(=O)c1sc(-n2cnc3cc(OC)c(OC)cc32)cc1OCc1ccccc1C(F)(F)F`, with 28%.
